# Calls of active or inactive are those of the source.
# How the values were obtained:
# [1] = test system: PRMT1 (protein arginine N-methyltransferase 1); assay: PRMT1 binders on small-molecule microarrays, primary screen, biochemical, small-molecule microarray, 635 nm fluorescence (AID 1088); conditions: small-molecule microarray binding, higher = more signal;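 further: binding of Prmt1 protein to compounds spotted on small-molecule microarray slides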
# [2] = yeast growth modulation, basal conditions, primary screen, YJM789 clinical isolate, OD600, 24 h (AID 1089);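 further: growth of clinical yeast isolate S. cerevisiae YJM 789 seeded 1000 cells per well; test concentration not given here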; conditions: S. cerevisiae YJM789 growth, higher = more signal, called active from +8 up or from −8 down
# [3] = fission yeast growth modulation, primary screen, strain 972, OD600, 24 h, no modulator (AID 1090);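 further: basal condition with compound alone and no growth modifier present; test concentration not given here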; conditions: S. pombe 972 growth, higher = more signal, called active from +8 up or from −8 down
# [4] = S. cerevisiae growth modulation with rapamycin, primary screen, strain BY4716, OD600, 96 h (AID 1091); conditions: higher = more signal, called active from +8 up or from −8 down; further: test concentration not given here
# [5] = biological target: Torsin-1A-interacting protein 2 (Homo sapiens) (UniProt Q8NFQ8); assay: LULL1 binders on small-molecule microarray, primary screen, cell lysate, human LULL1 lysate, 635/667 nm fluorescence (AID 1092); conditions: hLULL1 lysate binding, 635 nm fluorescence, higher = more signal;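 further: probe is lysate of COS7 cells overexpressing human LULL1; score merges per-feature 667 nm fluorescence with signal-to-noise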
# Torsin-1A-interacting protein 2 (Homo sapiens), sequence (Q8NFQ8 whole entry, looked up): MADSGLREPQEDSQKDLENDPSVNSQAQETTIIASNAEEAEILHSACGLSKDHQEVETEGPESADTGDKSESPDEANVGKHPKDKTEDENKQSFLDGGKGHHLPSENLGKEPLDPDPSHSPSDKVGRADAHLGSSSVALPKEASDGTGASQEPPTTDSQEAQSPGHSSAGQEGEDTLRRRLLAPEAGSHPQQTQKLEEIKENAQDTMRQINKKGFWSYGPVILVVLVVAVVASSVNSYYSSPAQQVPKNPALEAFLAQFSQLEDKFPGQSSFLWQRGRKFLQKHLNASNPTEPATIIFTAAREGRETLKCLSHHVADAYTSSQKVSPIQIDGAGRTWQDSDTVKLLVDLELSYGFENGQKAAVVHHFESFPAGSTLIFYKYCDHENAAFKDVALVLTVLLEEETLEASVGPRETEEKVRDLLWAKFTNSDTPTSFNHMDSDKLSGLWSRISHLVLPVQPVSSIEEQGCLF
# [6] = E. coli growth modulation, two-sided OD650, primary screen, E. coli filamentation project, strain DRC41, 24 h (AID 1093); conditions: OD650, 24 h, higher = more signal, called active from +8 up or from −8 down;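 further: MC1000 strain lacking acrAB efflux and sulA so SOS filamentation is blocked; test concentration not given here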
# [7] = small-molecule microarray binders of probe aLefty2, primary screen, biochemical, biotinylated probe, 635/667 nm fluorescence (AID 1094); conditions: higher = more signal;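 further: score merges spot fluorescence near 667 nm with spot signal-to-noise ratio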
# [8] = test system: Noggin (protein binding on small-molecule microarray); assay: Noggin binders on small-molecule microarray, primary screen, biochemical, 635/667 nm fluorescence (AID 1095); conditions: 635 nm fluorescence, higher = more signal;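 further: score merges 667 nm feature fluorescence with signal to noise over triplicate slides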
# [9] = biological target: Neurogenic locus notch homolog protein 3 (Homo sapiens) (UniProt Q9UM47); assay: NOTCH3 binders on small-molecule microarray, primary screen, biochemical, 635/667 nm fluorescence (AID 1096); conditions: NOTCH3 binding, 635 nm fluorescence, higher = more signal
# Neurogenic locus notch homolog protein 3 (Homo sapiens), sequence (Q9UM47 whole entry, looked up): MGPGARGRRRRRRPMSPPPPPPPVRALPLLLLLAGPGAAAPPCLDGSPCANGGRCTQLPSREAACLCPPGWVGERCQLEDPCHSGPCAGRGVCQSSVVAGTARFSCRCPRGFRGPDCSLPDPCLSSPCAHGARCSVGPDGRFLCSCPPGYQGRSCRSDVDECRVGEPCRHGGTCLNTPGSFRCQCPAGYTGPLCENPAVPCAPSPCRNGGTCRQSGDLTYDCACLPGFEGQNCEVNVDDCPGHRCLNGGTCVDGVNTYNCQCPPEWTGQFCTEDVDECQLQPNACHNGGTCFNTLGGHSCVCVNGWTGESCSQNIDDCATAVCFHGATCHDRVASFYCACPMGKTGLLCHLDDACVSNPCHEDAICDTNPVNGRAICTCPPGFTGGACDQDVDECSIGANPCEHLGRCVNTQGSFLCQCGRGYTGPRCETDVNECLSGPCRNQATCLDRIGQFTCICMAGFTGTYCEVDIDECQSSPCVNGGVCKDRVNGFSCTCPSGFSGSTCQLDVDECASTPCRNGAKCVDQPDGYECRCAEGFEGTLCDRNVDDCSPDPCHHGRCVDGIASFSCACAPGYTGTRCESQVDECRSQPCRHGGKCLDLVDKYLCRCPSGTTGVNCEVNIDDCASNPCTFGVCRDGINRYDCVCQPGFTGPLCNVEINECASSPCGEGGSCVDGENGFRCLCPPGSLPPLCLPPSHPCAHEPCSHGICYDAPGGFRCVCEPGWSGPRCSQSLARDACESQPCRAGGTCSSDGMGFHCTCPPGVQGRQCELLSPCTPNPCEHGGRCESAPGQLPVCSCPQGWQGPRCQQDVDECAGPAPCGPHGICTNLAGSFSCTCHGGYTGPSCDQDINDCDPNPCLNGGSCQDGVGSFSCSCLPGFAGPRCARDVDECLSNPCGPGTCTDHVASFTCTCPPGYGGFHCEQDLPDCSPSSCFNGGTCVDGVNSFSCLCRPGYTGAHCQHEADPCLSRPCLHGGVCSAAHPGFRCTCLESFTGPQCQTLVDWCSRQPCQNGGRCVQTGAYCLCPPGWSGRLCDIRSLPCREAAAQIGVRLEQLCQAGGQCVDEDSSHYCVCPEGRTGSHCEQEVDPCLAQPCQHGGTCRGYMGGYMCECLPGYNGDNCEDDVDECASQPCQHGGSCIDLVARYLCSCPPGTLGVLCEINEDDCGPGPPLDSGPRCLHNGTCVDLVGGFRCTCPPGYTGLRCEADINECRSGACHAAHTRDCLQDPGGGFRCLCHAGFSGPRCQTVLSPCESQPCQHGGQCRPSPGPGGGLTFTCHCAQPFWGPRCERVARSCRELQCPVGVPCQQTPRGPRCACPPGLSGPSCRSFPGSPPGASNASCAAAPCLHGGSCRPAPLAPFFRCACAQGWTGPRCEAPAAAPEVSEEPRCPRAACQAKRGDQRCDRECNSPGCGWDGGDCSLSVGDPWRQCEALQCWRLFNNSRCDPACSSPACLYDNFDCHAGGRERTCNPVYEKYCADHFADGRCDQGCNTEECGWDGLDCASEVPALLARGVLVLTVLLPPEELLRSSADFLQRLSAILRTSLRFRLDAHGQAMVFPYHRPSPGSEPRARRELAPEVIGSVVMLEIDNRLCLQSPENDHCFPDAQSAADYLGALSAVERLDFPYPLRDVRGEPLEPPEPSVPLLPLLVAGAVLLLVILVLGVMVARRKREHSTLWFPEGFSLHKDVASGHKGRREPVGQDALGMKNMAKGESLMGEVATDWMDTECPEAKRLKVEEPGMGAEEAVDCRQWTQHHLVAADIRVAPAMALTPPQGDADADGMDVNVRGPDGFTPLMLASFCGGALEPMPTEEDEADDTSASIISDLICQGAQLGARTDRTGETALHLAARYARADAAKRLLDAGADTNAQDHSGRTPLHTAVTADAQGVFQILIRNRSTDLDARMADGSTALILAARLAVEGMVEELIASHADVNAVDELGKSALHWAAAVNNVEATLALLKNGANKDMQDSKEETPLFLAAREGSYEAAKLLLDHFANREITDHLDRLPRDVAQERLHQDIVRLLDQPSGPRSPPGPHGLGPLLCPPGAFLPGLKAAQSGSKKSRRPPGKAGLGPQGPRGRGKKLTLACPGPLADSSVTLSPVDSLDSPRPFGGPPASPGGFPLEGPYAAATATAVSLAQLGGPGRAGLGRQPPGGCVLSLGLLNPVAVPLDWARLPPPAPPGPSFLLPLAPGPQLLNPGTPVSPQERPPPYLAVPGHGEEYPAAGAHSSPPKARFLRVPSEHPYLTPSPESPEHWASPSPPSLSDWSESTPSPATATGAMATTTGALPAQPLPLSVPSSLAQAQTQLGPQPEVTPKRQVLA
# [10] = small-molecule microarray binders of probe aEGFR, primary screen, biochemical, biotinylated probe, 635/667 nm fluorescence (AID 1097); conditions: higher = more signal;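 further: probe is a biotinylated anti-EGFR antibody binding compounds printed on slides; score combines fluorescence near 667 nm and signal to noise of each spot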
# [11] = test system: Plasmodium falciparum Sir2 (PF13_0152, Sir2A); assay: pfSir2 binders on small-molecule microarrays, primary screen, biochemical, small-molecule microarray, 635 nm fluorescence (AID 1098); conditions: small-molecule microarray binding, fluorescence 635 nm; higher = more signal;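 further: score merges spot fluorescence intensity with its signal-to-noise ratio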
# [12] = small-molecule microarray binders of probe aDKK1, primary screen, biochemical, biotinylated probe, 635/667 nm fluorescence (AID 1099); conditions: higher = more signal;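 further: score merges 667nm spot fluorescence with signal to noise across triplicate slides; reference of the scale not given here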
# [13] = small-molecule microarray binders of probe aCHRDL2, primary screen, biochemical, biotinylated probe, 635/667 nm fluorescence (AID 1100); conditions: higher = more signal
# [14] = splicing luciferase reporter signal modulators, primary screen, spliceosome inhibition project, cell-based, HEK293, splice +/- reporter (AID 1101); conditions: luminescence, 24 h, higher = more signal, called active from +8 up or from −8 down;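 further: HEK293 cells carrying a splicing-competent luciferase reporter gene; test concentration not given here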
# [15] = biological target: Fibroblast growth factor 10 (Homo sapiens) (UniProt O15520); assay: FGF10 binders on small-molecule microarrays, primary screen, biochemical, small-molecule microarray, 635 nm fluorescence (AID 1102); conditions: FGF10 binding, fluorescence 635 nm, higher = more signal
# Fibroblast growth factor 10 (Homo sapiens), sequence (O15520 whole entry, looked up): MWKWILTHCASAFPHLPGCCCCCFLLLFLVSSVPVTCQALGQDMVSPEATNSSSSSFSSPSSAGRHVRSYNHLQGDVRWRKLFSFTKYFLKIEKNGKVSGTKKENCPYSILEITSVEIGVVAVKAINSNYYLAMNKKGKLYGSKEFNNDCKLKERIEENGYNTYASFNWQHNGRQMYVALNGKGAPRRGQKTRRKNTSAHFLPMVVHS
# [16] = test system: glycogen synthase kinase-3 (GSK3A per assay name; protocol says GSK3B); assay: GSK3 binders on small-molecule microarrays, primary screen, biochemical, small-molecule microarray, 635 nm fluorescence, GSK3A (AID 1103); conditions: small-molecule microarray binding, fluorescence 635 nm; higher = more signal; further: the record names both GSK3A and GSK3B
# [17] = biological target: Epidermal growth factor receptor (Homo sapiens) (UniProt P00533); assay: EGFR binders on small-molecule microarrays, primary screen, biochemical, small-molecule microarray, 635 nm fluorescence (AID 1104); conditions: EGFR binding, higher = more signal;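 further: score merges 667 nm emission intensity with spot signal to noise over triplicate slides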
# Epidermal growth factor receptor (Homo sapiens), sequence (P00533 whole entry, looked up): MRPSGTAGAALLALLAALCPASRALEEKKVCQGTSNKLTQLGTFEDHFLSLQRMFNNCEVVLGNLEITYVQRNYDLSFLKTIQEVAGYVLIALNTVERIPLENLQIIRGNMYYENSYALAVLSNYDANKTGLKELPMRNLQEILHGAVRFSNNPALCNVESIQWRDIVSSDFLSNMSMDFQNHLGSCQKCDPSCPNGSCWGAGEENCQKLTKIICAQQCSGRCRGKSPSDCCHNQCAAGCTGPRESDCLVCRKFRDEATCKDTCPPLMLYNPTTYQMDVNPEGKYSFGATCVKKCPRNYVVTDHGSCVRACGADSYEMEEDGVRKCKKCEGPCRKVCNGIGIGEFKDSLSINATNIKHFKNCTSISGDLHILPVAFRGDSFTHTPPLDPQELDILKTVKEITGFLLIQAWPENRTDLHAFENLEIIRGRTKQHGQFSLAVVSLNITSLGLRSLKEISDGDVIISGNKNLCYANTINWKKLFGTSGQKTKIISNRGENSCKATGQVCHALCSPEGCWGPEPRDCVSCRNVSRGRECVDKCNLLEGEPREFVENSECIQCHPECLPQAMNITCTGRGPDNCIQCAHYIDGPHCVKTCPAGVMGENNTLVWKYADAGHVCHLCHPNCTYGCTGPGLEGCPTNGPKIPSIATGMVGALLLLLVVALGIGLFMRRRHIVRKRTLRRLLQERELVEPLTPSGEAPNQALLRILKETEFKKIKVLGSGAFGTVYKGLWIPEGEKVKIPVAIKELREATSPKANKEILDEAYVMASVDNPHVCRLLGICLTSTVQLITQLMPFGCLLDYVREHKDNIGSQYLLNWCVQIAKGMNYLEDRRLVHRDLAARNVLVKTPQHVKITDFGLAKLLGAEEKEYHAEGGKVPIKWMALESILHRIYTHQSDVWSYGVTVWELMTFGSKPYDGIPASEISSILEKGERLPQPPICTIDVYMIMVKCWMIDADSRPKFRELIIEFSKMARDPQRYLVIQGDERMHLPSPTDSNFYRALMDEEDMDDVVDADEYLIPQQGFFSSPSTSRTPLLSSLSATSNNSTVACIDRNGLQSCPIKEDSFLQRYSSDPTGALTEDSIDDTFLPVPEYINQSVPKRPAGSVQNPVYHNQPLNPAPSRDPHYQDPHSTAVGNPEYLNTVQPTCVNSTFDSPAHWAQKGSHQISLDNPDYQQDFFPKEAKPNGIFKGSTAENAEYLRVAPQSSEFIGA
# [18] = biological target: Follistatin-related protein 3 (Homo sapiens) (UniProt O95633); assay: FSTL3 binders on small-molecule microarrays, primary screen, biochemical, small-molecule microarray, 635 nm fluorescence (AID 1105); conditions: FSTL3 binding, higher = more signal;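 further: score merges emission near 667 nm and signal to noise per printed spot across three slides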
# Follistatin-related protein 3 (Homo sapiens), sequence (O95633 whole entry, looked up): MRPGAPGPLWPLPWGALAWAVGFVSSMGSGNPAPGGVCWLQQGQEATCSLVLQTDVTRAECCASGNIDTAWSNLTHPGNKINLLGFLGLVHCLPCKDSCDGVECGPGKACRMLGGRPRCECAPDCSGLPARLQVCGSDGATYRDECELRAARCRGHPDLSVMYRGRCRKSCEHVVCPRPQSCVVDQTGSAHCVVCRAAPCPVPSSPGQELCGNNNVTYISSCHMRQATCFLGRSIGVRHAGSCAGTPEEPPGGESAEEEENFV
# [19] = biological target: Dickkopf-related protein 1 (Homo sapiens) (UniProt O94907); assay: DKK1 binders on small-molecule microarrays, primary screen, biochemical, small-molecule microarray, 635 nm fluorescence scan (AID 1106); conditions: DKK1 binding, higher = more signal;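 further: score merges emission near 667 nm with signal to noise over three replicate slides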
# Dickkopf-related protein 1 (Homo sapiens), sequence (O94907 whole entry, looked up): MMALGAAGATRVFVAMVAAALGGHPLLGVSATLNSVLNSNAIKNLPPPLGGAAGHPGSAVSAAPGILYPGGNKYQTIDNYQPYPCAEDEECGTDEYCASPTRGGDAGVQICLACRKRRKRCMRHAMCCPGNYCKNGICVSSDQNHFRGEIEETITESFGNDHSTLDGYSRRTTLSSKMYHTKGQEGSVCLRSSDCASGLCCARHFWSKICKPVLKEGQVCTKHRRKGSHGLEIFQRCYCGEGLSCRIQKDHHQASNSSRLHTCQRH
# [20] = test system: Inhibin beta A chain (activin A); assay: INHBA (activin A) binders on microarrays, primary screen, biochemical, small-molecule microarray, 635 nm fluorescence scan (AID 1107); conditions: small-molecule microarray binding, higher = more signal;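 further: mouse activin A protein probed at 4.33 µg/mL on printed slides; score merges bound-protein fluorescence near 667 nm with spot signal-to-noise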
Compound,composite z-score [1],z-score [2],z-score [3],z-score [4],composite z-score [5],z-score [6],composite z-score [7],composite z-score [8],composite z-score [9],composite z-score [10],composite z-score [11],composite z-score [12],composite z-score [13],z-score [14],composite z-score [15],composite z-score [16],composite z-score [17],composite z-score [18],composite z-score [19],composite z-score [20]
[N-]=[N+]=NCc1ccccc1C[C@]1(C(=O)NCc2ccccc2)N=C(c2ccc(OCCCO)cc2)O[C@H]1c1ccccc1CN=[N+]=[N-],1.37,1.27 (inactive),0.736 (inactive),22.6 (active),3.25,1.79 (inactive),-0.106,-0.243,0.561,0.0506,1.03,1.22,0.889,-1.33 (inactive),-0.0516,0.412,-0.253,0.0358,-0.726,0.794
NC(=O)N1C(=O)C2C(C1=O)C1C=C(CCCO)C2C(c2ccc(CN3CCCC3)cc2)N1Cc1cccc(OC(F)(F)F)c1 (stereo not given),1.33,-1.11 (inactive),-2.67 (inactive),-2.1 (inactive),1.28,0.489 (inactive),0.0472,0.623,0.0057,-0.0286,0.488,0.084,0.263,-0.443 (inactive),0.374,0.686,0.634,0.719,0.723,1.59
Cc1ccc(F)cc1S(=O)(=O)N[C@@H]1CCN(Cc2ccc3[nH]ccc3c2)C1,0.556,-0.765 (inactive),-2.97 (inactive),-0.873 (inactive),2.31,-1.76 (inactive),-0.177,0.418,0.933,-0.0512,0.114,-0.177,-0.124,0.309 (inactive),0.482,0.139,0.651,1.08,0.574,0.689
CN(C)C(=O)[C@]1(Cc2ccccc2)N=C(c2ccc(OCCCO)cc2)O[C@@H]1c1ccccc1,1.52,0.0608 (inactive),-3.66 (inactive),-0.344 (inactive),3.52,-0.465 (inactive),0.0735,0.372,0.771,-0.0157,0.747,0.129,0.624,-0.012 (inactive),1.13,1.29,-0.515,0.289,-0.698,0.231
C=C(/C(=C/C[C@H](OC(=O)c1ccncc1)c1ccccc1OCCO)c1cc(C(=O)OC)ccc1OC)C(C)C,1.43,0.363 (inactive),0.115 (inactive),2.11 (inactive),2.74,0.329 (inactive),-0.159,0.691,1.13,-0.112,0.748,-0.0168,0.253,-0.361 (inactive),1.54,0.33,-0.105,1.1,0.599,1.25
C=CC[C@@]1(C(=O)N(C)C)N=C(c2ccc(OCCCO)cc2)O[C@@H]1c1ccccc1,0.52,-0.69 (inactive),-2.28 (inactive),-2.31 (inactive),3.5,-0.343 (inactive),0.363,-0.474,-0.0401,0.464,1.72,0.595,0.959,-0.69 (inactive),1.4,1.01,-0.644,-0.583,-0.217,1.17
CC1CC/C=C\[C@H]2OC34C=CCN(CCN5CCOCC5)C(=O)[C@H]3N(CCCCCCO)C(=O)[C@@H]4C2C(=O)O1 (stereo not given in full),-0.592,0.0356 (inactive),-0.573 (inactive),0.132 (inactive),0.318,-0.263 (inactive),-0.192,-0.403,-0.218,-0.278,0.195,-0.301,0.0746,0.433 (inactive),-0.721,-0.993,-1,-0.704,-0.355,0.516
CCOC(=O)C[C@H]1[C@H](OC(=O)c2cc3ccccc3oc2=O)[C@@H](NC(=O)C2CCCCC2)c2cc(OCCCO)ccc2N1C(=O)Cc1ccc(OC)cc1,0.466,0.248 (inactive),0.222 (inactive),-0.295 (inactive),0.727,-0.723 (inactive),0.0424,0.909,0.894,-0.0623,0.199,0.0483,0.0801,0.0427 (inactive),1,0.469,0.193,0.397,0.447,0.6
CC(C)=CCN(C(=O)C#Cc1ccccc1)[C@H](CO)c1ccccc1,0.95,-0.577 (inactive),-4.9 (inactive),36.4 (active),1.2,0.354 (inactive),-0.116,0.69,0.829,-0.0302,-0.117,-0.267,-0.693,7.56 (inactive),0.341,0.506,0.512,0.604,0.439,0.661
CC[C@H](C)C(=O)O[C@H]1CC[C@]2(C)C3=C(CCC2C1(C)C)[C@]1(C)CC[C@H]([C@H](C)CCCC(C)C)[C@@]1(C)CC3 (stereo not given in full),0.0683,0.737 (inactive),0.14 (inactive),0.17 (inactive),0.125,2.24 (inactive),-0.108,0.296,0.854,-0.0431,0.479,-0.0754,-0.314,-0.634 (inactive),0.48,0.634,0.65,0.487,0.474,0.0848
CCC(CC)C(O)C1C=CC2C(=O)N(C)C(=O)C2N1N1CCCCC1 (stereo not given),1.36,-0.059 (inactive),0.274 (inactive),-0.537 (inactive),3.42,-1.29 (inactive),0.0353,0.334,1.04,0.0142,0.669,1.72,0.906,1.58 (inactive),0.91,0.93,0.411,1.43,0.233,0.539
C=CCC(OC(C)=O)[C@@H]1[C@@H](N(Cc2cccc3ccccc23)C(=O)c2cccc3ccccc23)c2cc(OCCCO)ccc2N1C(=O)Cc1ccc2ccccc2c1 (stereo not given in full),-0.254,-0.796 (inactive),0.0827 (inactive),-1.45 (inactive),-0.0809,-0.225 (inactive),-0.193,0.0493,0.002,-0.0675,-0.181,-0.177,0.551,0.341 (inactive),-0.0715,-0.0273,-0.117,0.246,-0.394,1.48
COC(=O)[C@]1(CO)N=C(c2ccc(OCCCO)cc2)O[C@@H]1c1ccccc1CN=[N+]=[N-],0.575,0.11 (inactive),0.44 (inactive),1.85 (inactive),0.852,0.628 (inactive),-0.0884,0.227,-0.318,-0.285,0.853,0.109,0.292,0.706 (inactive),0.0716,0.421,-0.237,0.0239,0.102,0.193
COc1ccc([Si](C)(C)[C@H]2[C@H](CC(=O)N3Cc4ccccc4C[C@H]3CO)O[C@@]3(C(=O)N(Cc4cccc(N5C(=O)c6cccc7cccc5c67)c4)c4ccccc43)[C@@H]2C)cc1,1.56,-0.0979 (inactive),0.39 (inactive),1.77 (inactive),2.14,-0.0872 (inactive),-0.173,1.57,1.13,-0.122,1.63,-0.37,-0.151,-1.87 (inactive),1.31,0.627,0.774,1.28,0.948,1.2
C=CCOC(=O)[C@@H]1[C@H]2C(=O)O[C@H](c3ccccc3)[C@H](c3ccccc3)N2[C@H](c2ccc(OCCOC(=O)[C@H]3C[C@H]4C(=O)NCC(=O)N4[C@H]3c3ccc(O)cc3)cc2)[C@@]12C(=O)Nc1ccc(I)cc12,1.53,1.22 (inactive),0.761 (inactive),4.27 (inactive),2.08,-0.615 (inactive),-0.162,1.59,1.15,0.0026,1.57,0.159,0.21,1.14 (inactive),0.613,1.35,0.728,1.02,0.674,-0.0057
O=C1OCCC=C[C@H]2OC34C=CCN(c5ccc(Cl)cc5)C(=O)[C@H]3N(CCO)C(=O)[C@@H]4C12 (stereo not given in full),-0.502,-0.237 (inactive),-0.335 (inactive),-0.253 (inactive),-0.241,0.474 (inactive),-0.121,-0.545,-0.0792,-0.194,-0.358,-0.208,0.266,-0.343 (inactive),-0.45,-0.695,-0.723,-0.683,-0.568,-1.16
COC(=O)[C@@]1(Cc2ccc(F)cc2)[C@H]2c3cc(C(=O)N4CCCC4)n(CCO)c3C[C@H]2CN1C(=O)c1ccccc1,-1.09,-0.215 (inactive),1 (inactive),-0.164 (inactive),2.88,0.208 (inactive),0.335,0.4,0.517,0.0753,1.33,0.532,0.977,-0.495 (inactive),0.597,-0.166,-0.244,-0.479,-0.572,0.671
CC#CCO[Si](C#CCCCCCC)(C(C)C)C(C)C,0.276,0.176 (inactive),-19.1 (active),-1.61 (inactive),0.373,-0.0013 (inactive),0.137,-2.8,-1.16,-0.466,1.5,-0.32,1.21,0.176 (inactive),-2.46,-0.719,-2.07,-2.09,-3.48,-2.74
[N-]=[N+]=NCc1ccccc1[C@H]1OC(c2ccc(OCCCO)cc2)=N[C@@]1(Cc1ccccc1)C(=O)N1CCOCC1,1.46,-2.07 (inactive),-0.21 (inactive),-0.0315 (inactive),3.51,-0.522 (inactive),0.254,0.316,1.08,0.266,1.25,0.721,0.884,-0.991 (inactive),1.37,1.33,0.0968,0.808,-0.0244,-0.303

# Reference: PubChem BioAssay
